# Active and inactive are the calls of the source. Rule for the calls: active = hit-call score of the fitted dose curve at least 0.9, where 1 is the maximum; inactive = score below 0.9.
# Columns and labels:
# [1] = read-out: Interleukin-1 alpha (IL1a), IL1A (gene 3552); test: BSK_KF3CT_IL1a: BioMAP Diversity Plus: KF3CT Assay for Interleukin-1 alpha (IL1a) Biomarker Activity (AID 2283070); details: primary human keratinocytes with fibroblasts; actives raise or lower the signal
# Method in brief: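 Primary human keratinocyte plus foreskin fibroblast co-culture, dosed and measured at 24 h in 96-well plates. IL-1a level quantified by ELISA; bidirectional fit relative to DMSO.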
# [2] = read-out: TIMP metallopeptidase inhibitor 2 (TIMP2), TIMP2 (gene 7077); test: BSK_KF3CT_TIMP2: BioMAP Diversity Plus: KF3CT Assay for TIMP metallopeptidase inhibitor 2 (TIMP2) Biomarker Activity (AID 2283071); details: primary human keratinocytes with fibroblasts; actives raise or lower the signal
# Method in brief: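 Cells: human keratinocytes co-cultured with foreskin fibroblasts. Treat with chemical, 24 h. Measure TIMP-2 by ELISA; fit curves bidirectionally vs DMSO baseline.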
# [3] = read-out: Transforming growth factor beta 1 (TGFb1), TGFB1 (gene 7040); test: BSK_KF3CT_TGFb1: BioMAP Diversity Plus: KF3CT Assay for Transforming growth factor beta 1 (TGFb1) Biomarker Activity (AID 2283072); details: primary human keratinocytes with fibroblasts; actives raise or lower the signal
# Method in brief: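 Primary human skin cells (keratinocytes, foreskin fibroblasts) were co-cultured, exposed to test chemical and sampled at 24 h. TGF-b1 levels were measured by ELISA and fitted bidirectionally relative to DMSO.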
# [4] = read-out: C-C motif chemokine 2 (Homo sapiens) (UniProt P13500); test: BSK_KF3CT_MCP1: BioMAP Diversity Plus: KF3CT Assay for Monocyte Chemoattractant Protein 1 (MCP1/CCL2) Biomarker Activity (AID 2283073); details: primary human keratinocytes with fibroblasts; actives raise or lower the signal
# Method in brief: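 Human keratinocyte plus foreskin fibroblast primary co-culture exposed to chemical for 24 h. MCP-1 levels measured by ELISA. Bidirectional curve fitting relative to DMSO negative control as baseline.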
# [5] = read-out: Matrix Metallopeptidase 9 (MMP9), MMP9 (gene 4318); test: BSK_KF3CT_MMP9: BioMAP Diversity Plus: KF3CT Assay for Matrix Metallopeptidase 9 (MMP9) Biomarker Activity (AID 2283074); details: primary human keratinocytes with fibroblasts; actives raise or lower the signal;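 for AC50: MMP9 protein level quantified by ELISA in the co-culture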
# Method in brief: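 Human keratinocyte and foreskin fibroblast co-culture exposed to chemicals for 24 h; MMP9 biomarker measured by ELISA, bidirectional fitting relative to DMSO; cytotoxicity tracked by SRB total protein staining in parallel cultures.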
# [6] = read-out: urokinase plasminogen activator (uPA), PLAU (gene 5328); test: BSK_KF3CT_uPA: BioMAP Diversity Plus: KF3CT Assay for urokinase plasminogen activator (uPA) Biomarker Activity (AID 2283075); details: primary human keratinocytes with fibroblasts; actives raise or lower the signal
# Method in brief: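 Primary human keratinocyte/foreskin fibroblast co-culture exposed to chemical; uPA measured by ELISA at 24 h. Bidirectional fit versus DMSO, with parallel SRB total-protein staining for cytotoxicity.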
# [7] = read-out: CD40, CD40 (gene 958); test: BSK_LPS_CD40: BioMAP Diversity Plus: LPS Assay for CD40 Biomarker Activity (AID 2283076); details: primary human HUVEC with PBMC; actives raise or lower the signal
# Method in brief: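 Primary human umbilical vein endothelial cells co-cultured with peripheral blood mononuclear cells, LPS-stimulated, were dosed with chemical and read 24 h later. CD40 levels were measured by ELISA and fitted bidirectionally against DMSO as negative control and baseline.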
# [8] = read-out: E-selectin (Homo sapiens) (UniProt P16581); test: BSK_LPS_Eselectin: BioMAP Diversity Plus: LPS Assay for Eselectin Biomarker Activity (AID 2283077); details: primary human HUVEC with PBMC; actives raise or lower the signal
# Method in brief: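 Human umbilical vein endothelial cells co-cultured with peripheral blood mononuclear cells under LPS stimulation; E-selectin measured by ELISA 24 h after chemical dosing. Activity fitted bidirectionally against DMSO as negative control and baseline.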
# [9] = read-out: Interleukin-8 (IL8), CXCL8 (gene 3576); test: BSK_LPS_IL8: BioMAP Diversity Plus: LPS Assay for Interleukin-8 (IL8) Biomarker Activity (AID 2283078); details: primary human HUVEC with PBMC; actives raise or lower the signal
# Method in brief: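 Human umbilical vein endothelial cells co-cultured with PBMC were stimulated with LPS; IL-8 levels were measured by ELISA 24 h after chemical dosing. Activity was fitted bidirectionally against DMSO as negative control and baseline.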
# [10] = BSK_LPS_SRB: Viability Assessment in the BioMAP Diversity Plus: LPS Assay (AID 2283079); details: primary human HUVEC with PBMC;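 note: total protein by sulforhodamine B absorbance as a cytotoxicity measure; measured one day after compound addition; fitted in both directions against DMSO so loss or gain of signal counts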
# Method in brief: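 Human umbilical vein endothelial cells co-cultured with PBMC (LPS system) were dosed for 24 h. Total protein was stained with 0.1% sulforhodamine B after 10% TCA fixation, read at 560 nm, and fitted bidirectionally against DMSO baseline.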
# Sequence of E-selectin (Homo sapiens) (P16581 whole entry, looked up): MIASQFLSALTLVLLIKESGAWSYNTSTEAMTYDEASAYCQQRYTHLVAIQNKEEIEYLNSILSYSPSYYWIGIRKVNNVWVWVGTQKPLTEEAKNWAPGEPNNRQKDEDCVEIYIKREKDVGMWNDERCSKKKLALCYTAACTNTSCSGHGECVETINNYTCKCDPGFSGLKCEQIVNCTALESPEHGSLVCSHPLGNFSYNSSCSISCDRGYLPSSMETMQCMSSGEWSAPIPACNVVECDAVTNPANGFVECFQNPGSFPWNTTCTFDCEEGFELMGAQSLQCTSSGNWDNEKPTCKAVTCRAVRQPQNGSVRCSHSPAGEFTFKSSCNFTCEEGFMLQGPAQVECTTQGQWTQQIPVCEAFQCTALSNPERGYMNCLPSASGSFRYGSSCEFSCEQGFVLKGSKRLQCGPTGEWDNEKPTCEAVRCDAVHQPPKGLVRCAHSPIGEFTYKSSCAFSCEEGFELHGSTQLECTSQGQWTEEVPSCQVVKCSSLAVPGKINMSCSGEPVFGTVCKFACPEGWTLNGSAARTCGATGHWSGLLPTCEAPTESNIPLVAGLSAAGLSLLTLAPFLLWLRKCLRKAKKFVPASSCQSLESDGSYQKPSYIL
compound,measurement,setting,value
CCCCCC(=O)O,outcome,[1],inactive
same,outcome,[2],inactive
same,outcome,[3],inactive
same,outcome,[4],inactive
same,outcome,[5],inactive
same,outcome,[6],inactive
same,outcome,[7],inactive
same,outcome,[8],inactive
same,outcome,[9],inactive
same,outcome,[10],inactive
CC1(C)CC(N=C=O)CC(C)(CN=C=O)C1 (configuration not stated),outcome,[1],inactive
same,outcome,[2],inactive
same,outcome,[3],inactive
same,outcome,[4],inactive
same,outcome,[5],inactive
same,outcome,[6],inactive
same,outcome,[7],inactive
same,outcome,[8],inactive
same,outcome,[9],inactive
same,outcome,[10],inactive
CCCCOC(=O)CCCCCCCCC(=O)OCCCC,outcome,[1],inactive
same,outcome,[2],inactive
same,outcome,[3],inactive
same,outcome,[4],inactive
same,outcome,[5],inactive
same,outcome,[6],inactive
same,outcome,[8],inactive
same,outcome,[9],inactive
OC[C@@H](O)[C@@H](O)[C@H](O)[C@H](O)CO,outcome,[1],inactive
same,outcome,[2],inactive
same,outcome,[3],inactive
same,outcome,[4],inactive
same,outcome,[5],inactive
same,outcome,[6],inactive
same,outcome,[8],inactive
same,outcome,[9],inactive
Cc1cccc(C)c1O,outcome,[1],inactive
same,outcome,[2],inactive
same,outcome,[3],inactive
same,outcome,[4],inactive
same,outcome,[5],inactive
same,outcome,[6],inactive
same,outcome,[8],inactive
same,outcome,[9],inactive
C1CCC(SSC2CCCCC2)CC1,outcome,[1],inactive
same,AC50,[2],5.11 µM (active)
same,AC50,[3],5.33 µM (active)
same,outcome,[4],inactive
same,AC50,[5],13.7 µM (active)
same,outcome,[6],inactive
same,outcome,[8],inactive
same,outcome,[9],inactive
CCCCCCCCCCC,outcome,[1],inactive
same,outcome,[2],inactive
same,outcome,[3],inactive
same,outcome,[4],inactive
same,outcome,[5],inactive
same,outcome,[6],inactive
same,outcome,[7],inactive
same,outcome,[8],inactive
same,outcome,[9],inactive
same,outcome,[10],inactive
Cc1ccc(Cl)cc1,outcome,[1],inactive
same,outcome,[2],inactive
same,outcome,[3],inactive
same,outcome,[4],inactive
same,outcome,[5],inactive
same,outcome,[6],inactive
same,outcome,[8],inactive
same,outcome,[9],inactive
same,outcome,[10],inactive
CC(=O)OCCOCCOCCOC(C)=O,outcome,[1],inactive
same,outcome,[2],inactive
same,outcome,[3],inactive
same,outcome,[4],inactive
same,outcome,[5],inactive
same,outcome,[6],inactive
same,outcome,[8],inactive
same,outcome,[9],inactive
same,outcome,[10],inactive
Cc1ccc(N(C)C)cc1,outcome,[1],inactive
same,outcome,[2],inactive
same,outcome,[3],inactive
same,outcome,[4],inactive
same,outcome,[5],inactive
same,outcome,[6],inactive
same,outcome,[8],inactive
same,outcome,[9],inactive
same,outcome,[10],inactive
CC1=C(/C=C/C(C)=C/C=C/C(C)=C/CO)C(C)(C)CCC1,outcome,[1],inactive
same,outcome,[2],inactive
same,outcome,[3],inactive
same,outcome,[4],inactive
same,AC50,[5],32.3 µM (active)
same,outcome,[6],inactive
same,AC50,[8],4.25 µM (active)
same,outcome,[9],inactive
CC(C)c1ccc(C(=O)N=C(N)N)cc1S(C)(=O)=O,outcome,[1],inactive
same,outcome,[2],inactive
same,outcome,[3],inactive
same,outcome,[4],inactive
same,outcome,[5],inactive
same,outcome,[6],inactive
same,outcome,[8],inactive
same,outcome,[9],inactive
same,outcome,[10],inactive
Clc1cc(Cl)c(Cl)cc1Cl,outcome,[1],inactive
same,outcome,[2],inactive
same,outcome,[3],inactive
same,outcome,[4],inactive
same,outcome,[5],inactive
same,outcome,[6],inactive
same,outcome,[8],inactive
same,outcome,[9],inactive
same,outcome,[10],inactive
O=C(O)CCCCC(=O)O,outcome,[1],inactive
same,outcome,[2],inactive
same,outcome,[3],inactive
same,outcome,[4],inactive
same,outcome,[5],inactive
same,outcome,[6],inactive
same,outcome,[8],inactive
same,outcome,[9],inactive
same,outcome,[10],inactive
Nc1ccc(S(=O)(=O)c2ccc(N)cc2)cc1,outcome,[1],inactive
same,outcome,[2],inactive
same,outcome,[3],inactive
same,outcome,[4],inactive
same,outcome,[5],inactive
same,outcome,[6],inactive
same,outcome,[8],inactive
same,outcome,[9],inactive
same,outcome,[10],inactive
NCCO,outcome,[1],inactive
same,outcome,[2],inactive
same,outcome,[3],inactive
same,outcome,[4],inactive
same,outcome,[5],inactive
same,outcome,[6],inactive
same,outcome,[8],inactive
same,outcome,[9],inactive
Cc1ccc(C(C)C)c(O)c1,outcome,[1],inactive
same,outcome,[2],inactive
same,outcome,[3],inactive
same,outcome,[4],inactive
same,outcome,[5],inactive
same,outcome,[6],inactive
same,outcome,[8],inactive
same,outcome,[9],inactive
same,outcome,[10],inactive
COc1cc(S(=O)(=O)O)c(C)cc1N=Nc1c(O)ccc2cc(S(=O)(=O)O)ccc12,outcome,[1],inactive
same,outcome,[2],inactive
same,outcome,[3],inactive
same,outcome,[4],inactive
same,outcome,[5],inactive
same,outcome,[6],inactive
same,outcome,[8],inactive
same,outcome,[9],inactive
same,outcome,[10],inactive
CCCCCCC(=O)OCC,outcome,[1],inactive
same,outcome,[2],inactive
same,outcome,[3],inactive
same,outcome,[4],inactive
same,outcome,[5],inactive
same,outcome,[6],inactive
same,outcome,[8],inactive
same,outcome,[9],inactive
same,outcome,[10],inactive
CNC(=O)[C@H]1O[C@@H](n2cnc3c(NCc4cc(Cl)ccc4OCc4cc(C)no4)ncnc32)[C@H](O)[C@@H]1N,outcome,[1],inactive
same,outcome,[2],inactive
same,outcome,[3],inactive
same,outcome,[4],inactive
same,outcome,[5],inactive
same,outcome,[6],inactive
same,outcome,[8],inactive
same,outcome,[9],inactive
same,outcome,[10],inactive
Nc1ccccc1N,outcome,[1],inactive
same,outcome,[2],inactive
same,outcome,[3],inactive
same,outcome,[4],inactive
same,AC50,[5],20 µM (active)
same,outcome,[6],inactive
same,outcome,[8],inactive
same,outcome,[9],inactive
CN[C@H]1CC[C@@H](c2ccc(Cl)c(Cl)c2)c2ccc(S(N)(=O)=O)cc21,AC50,[1],29.1 µM (active)
same,AC50,[2],25.3 µM (active)
same,AC50,[3],19.9 µM (active)
same,AC50,[4],14.9 µM (active)
same,AC50,[5],20.9 µM (active)
same,AC50,[6],18.6 µM (active)
same,AC50,[8],30.5 µM (active)
same,AC50,[9],20 µM (active)
same,AC50,[10],26.6 µM (active)
C[C@]12C=CC(=O)C=C1CC[C@@H]1[C@@H]2C(=O)C[C@@]2(C)[C@H]1CC[C@]2(O)C(=O)CO,outcome,[1],inactive
same,outcome,[2],inactive
same,outcome,[3],inactive
same,outcome,[4],inactive
same,outcome,[5],inactive
same,outcome,[6],inactive
same,outcome,[8],inactive
same,outcome,[9],inactive
same,outcome,[10],inactive
Cc1cccc([N+](=O)[O-])c1C,outcome,[1],inactive
same,outcome,[2],inactive
same,outcome,[3],inactive
same,outcome,[4],inactive
same,outcome,[5],inactive
same,outcome,[6],inactive
same,outcome,[8],inactive
same,outcome,[9],inactive
same,outcome,[10],inactive

# — PubChem BioAssay (EPA / NIEHS)
